# Inconclusive results are not listed. Active and inactive are the calls of the source. Calls come from the whole dose curve; as a rule, active = well fitted cell-killing curve with a large enough effect; inconclusive = small, poorly fitted or top-dose-only effect; inactive = flat fitted curve, though single readings scatter.
# Assay: qHTS of pediatric cancer cell lines to identify multiple opportunities for drug repurposing: Primary screen for TC32 cells (AID 1347089); note: nearly all actives have a fitted effect of over 60% in size
# Conditions: TC32 Ewing sarcoma viability, CellTiter-Glo luminescence, 48 h; series mostly up to 45.8 µM
# Description: Drug repurposing or repositioning has been offered as a strategy for drug development in oncology programs. This approach has special potential for childhood cancers and other rare or orphan diseases, where the expected return on new drug development has been a disincentive to pharmaceuticals.
# In this project we exploit the poly-pharmacology of drugs to discover new indications via phenotypic screening of a panel of 19 well-characterized cell lines derived from solid tumors seen in children and adolescents. The goal is to identify approved drugs with previously unrecognized anticancer properties that has the potential to reveal new mechanisms and biological processes involved in carcinogenesis or drug resistance. We employed a titration-based paradigm (quantitative high-throughput screening or qHTS), where all compounds were tested at multiple concentrations for their effect on cell viability. Concentration-response curves (CRCs) were derived directly from the primary screen, and both potency and efficacy values were used to identify compounds with robust bioactivity profiles. We screened the NIH Chemical Genomics Center (NCGC) Pharmaceutical Collection (NPC) and Mechanism Interrogation Plate (MIPE) small molecule collections of approved and investigational compounds against these cell lines; and measured metabolically active cells after 48 hours of compound treatment as a proxy for cell viability.
# Assay Submitter: Nathalia J. Martinez, National Center for Advancing Translational Sciences, National Institutes of Health, Rockville, MD, USA; email: natalia.martinez@nih.gov
# [1] Shen, M et al. Quantitative high-throughput phenotypic screening of pediatric cancer cell lines identifies multiple opportunities for drug repurposing. Oncotarget 2017 Dec 19;9(4):4758-4772. PMID 29435139.
# The cells were obtained from University of North Carolina (UNC), Pediatric Preclinical Testing Program (PPT), and Coriell Institute (CI).
# qHTS cell viability assay:
# Cells were assayed in growth media at a density of 500-1,000 cells/well. Five microliters of cells were dispensed into 1,536-well, white, solid-bottom, TC-treated plates (Greiner Bio One) using a multidrop dispenser and incubated at 37 degrees C, 5% CO2, under a humidified atmosphere for 5 hours. Twenty-three nanoliters of compounds and controls (neutral control DMSO or positive control bortezomib at final concentration of 2.3 uM) were subsequently transferred by Kalypsys pintool. For primary screens, the MIPE collection was tested at 11-point dilutions (final concentrations range from 0.78 nM to 46 µM) and the NPC collection at 8-point dilutions (final concentrations range from 0.59 nM to 46 µM). Compounds tested in follow-up screens were assayed at 11-point dilutions. Cells were incubated for 48 hours, followed by addition of 3 uL of CellTiter-Glo (Promega). After a 15min incubation at room temperature, samples were analyzed for luminescence intensity using a ViewLux High-throughput CCD imager equipped with clear filters.
row,Structure (SMILES),outcome
1,C1CCN2C[C@@H]3C[C@@H](CN4CCCC[C@@H]34)[C@H]2C1,inactive
2,Nc1ncnc(Nc2ccccc2)n1,inactive
3,C=CCOc1ccccc1OCC(O)CNC(C)C (stereo not given),inactive
4,c1ccc2[nH]ccc2c1,inactive
5,CN[C@@H]1[C@@H](O)[C@@H](O[C@@H]2[C@H](O)[C@H](O[C@H]3OC(CN)=CC[C@H]3N)[C@@H](N)C[C@H]2N)OCC1(C)O (stereo not given in full),inactive
6,CCCCCOC(=O)Nc1nc(=O)n([C@@H]2O[C@H](C)[C@@H](O)[C@H]2O)cc1F,inactive
7,NC(N)=NS(=O)(=O)c1ccc(N)cc1,inactive
8,O=C(c1ccccc1)C(O)c1ccccc1 (stereo not given),inactive
9,C[C@@H](N)C(=O)O,inactive
10,C[C@]1(Cn2ccnn2)[C@H](C(=O)O)N2C(=O)C[C@H]2S1(=O)=O,inactive
11,Cc1cc(C)c(NC(=O)CN(CC(=O)O)CC(=O)O)c(C)c1Br,inactive
12,CCOC(=O)[C@H](CCc1ccccc1)N[C@@H](C)C(=O)N1CCC[C@H]1C(=O)O,inactive
13,CNc1c2c(nn1C)CCCC2,inactive
14,COc1ccc(C(=O)NCc2ccc(OCCN(C)C)cc2)cc1OC,inactive
15,O=C(O)c1ccccc1C(=O)Nc1ccc(S(=O)(=O)Nc2nccs2)cc1,inactive
16,NNC(=O)CP(=O)(c1ccccc1)c1ccccc1,inactive
17,O=C1c2cccc(O)c2C(=O)c2c(O)cccc21,inactive
18,O=C(O)c1ccc(OCCCOc2ccc(C(=O)O)cc2)cc1,inactive
19,CC(C)CCOC(=O)c1ccc(N(C)C)cc1,inactive
20,Cc1ccc(C(C)C)c(O)c1,inactive

row,Structure (SMILES),outcome
1,OCC(O)CS (stereo not given),inactive
2,CCCNC(C)(C)COC(=O)c1ccccc1,inactive
3,CC(=O)N1C[C@H](O)C[C@H]1C(=O)O,inactive
4,CC(=O)NS(=O)(=O)c1ccc(N)cc1,inactive
5,CC(CSC(=O)c1ccccc1)C(=O)N1C[C@@H](Sc2ccccc2)C[C@H]1C(=O)O (stereo not given in full),inactive
6,COC(=O)c1ccccc1C(=O)c1ccc(OCCN2CCCCC2)cc1,inactive
7,Cc1cccc(C)c1NC(=O)CC12CCCN1CCC2,inactive
8,COC(=O)c1ccc(O)cc1,inactive
9,CCN(CC)C(=O)c1cccc(C)c1,inactive
10,CC(C)(C)C(=O)OCOC(=O)[C@@H]1N2C(=O)[C@@H](NC(=O)[C@H](N)c3ccccc3)[C@H]2SC1(C)C,inactive
11,CCCC(O)C(CC)CO (stereo not given),inactive
12,O=C(Cn1ccnc1[N+](=O)[O-])NCc1ccccc1,inactive
13,CN1C(C)(C)CCCC1(C)C,inactive
14,CC(O)CCCCn1c(=O)c2c(ncn2C)n(C)c1=O (stereo not given),inactive
15,C=CCN1C[C@H](C(=O)N(CCCN(C)C)C(=O)NCC)C[C@@H]2c3cccc4[nH]cc(c34)C[C@H]21,inactive
16,OCCN1C[C@H](O)[C@@H](O)[C@H](O)[C@H]1CO,inactive
17,CC(=O)Nc1ccccc1,inactive
18,O=c1[nH]c(=O)c2ccccc2o1,inactive
19,O=C(CN1CCNCC1)NC1CCCCC1,inactive
20,Cc1cc(=O)[nH]c(=S)[nH]1,inactive

# From PubChem BioAssay (NCATS)
